Bioassay records deposited in PubChem BioAssay by National Center for Advancing Translational Sciences (NCATS).
Hits are enriched below; roughly 21% of the tested compounds scored in any of these assays.
DT40 TDP1 CPT = DT40-hTDP1 cell growth loss with CPT | chicken DT40 Tdp1-/-;hTDP1 cells + 20 nM CPT, ATP luminescence, 48 h | Potency, µM (doses to about 46.2 µM), hits mostly inhibitors | hit rate 12% among 420,000 | AID 686979; also: nearly all actives have a fitted effect of over 55% in size
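Cell growth measured by CellTiter-Glo luminescence after a minimum 48 h, 37 C compound exposure with 20 nM CPT in Tdp1-knockout DT40 cells stably expressing hTDP1, seeded 400/well; qHTS titration format.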
TDP1 cell noCPT = qHTS for Inhibitors of human tyrosyl-DNA phosphodiesterase 1 (TDP1): qHTS in cells in absence of CPT. hit rate 15% among 420,000. Potency, µM (series often up to 46.2 µM), most hits filed as inhibitors. AID 686978, 2013. DT40 Tdp1-/- hTDP1 cells, no CPT, ATP luminescence, 48 h; also: nearly all actives have a fitted effect of over 55% in size
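Growth of hTDP1-complemented DT40 Tdp1-knockout cells is measured by ATP luminescence after at least 48 hr compound exposure at 37 °C, with DMSO substituting for the 20 nM CPT used in the parallel screen.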
ClpP mod = qHTS Assay for Activators of ClpP; ATP-dependent Clp protease proteolytic subunit (Bacillus subtilis (strain 168)), P80244; purified B. subtilis ClpP, FRET peptide cleavage, 20 min; Potency, µM (doses to about 57.5 µM); hit rate 1.9% among 340,000; AID 651965, 2013; active = well fitted falling curve with a large enough effect; inconclusive = small, poorly fitted or top-dose-only effect; inactive = no such curve, though single readings can be large or run the other way; also: the source files actives as falling curves though it sought activators and does not explain the sign; nearly all actives have a fitted effect of over 65% in size
Target sequence (P80244 whole entry, looked up): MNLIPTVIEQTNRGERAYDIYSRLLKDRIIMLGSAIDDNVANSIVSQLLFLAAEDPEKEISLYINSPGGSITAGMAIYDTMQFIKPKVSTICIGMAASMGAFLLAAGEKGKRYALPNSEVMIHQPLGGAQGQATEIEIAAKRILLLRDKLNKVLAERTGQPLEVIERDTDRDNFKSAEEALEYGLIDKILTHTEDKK
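ClpP 10 microg/mL final, pH 8 Tris/KCl buffer with BSA, glycerol, Tween-20; compound pinned in; FRET-FV substrate; RT 20 min; Ex320/Em430; ΔFRET vs ADEP 5.8 microM, DMSO, no enzyme.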
D3 ag = D3 dopamine receptor (human) agonism. AID 652048. hit rate 0.58% among 410,000. max activation, %. D3R DiscoveRx beta-arrestin cells, luminescence, 90 min. P35462; in the data active = max activation above about 30%
Target sequence (P35462 whole entry, looked up): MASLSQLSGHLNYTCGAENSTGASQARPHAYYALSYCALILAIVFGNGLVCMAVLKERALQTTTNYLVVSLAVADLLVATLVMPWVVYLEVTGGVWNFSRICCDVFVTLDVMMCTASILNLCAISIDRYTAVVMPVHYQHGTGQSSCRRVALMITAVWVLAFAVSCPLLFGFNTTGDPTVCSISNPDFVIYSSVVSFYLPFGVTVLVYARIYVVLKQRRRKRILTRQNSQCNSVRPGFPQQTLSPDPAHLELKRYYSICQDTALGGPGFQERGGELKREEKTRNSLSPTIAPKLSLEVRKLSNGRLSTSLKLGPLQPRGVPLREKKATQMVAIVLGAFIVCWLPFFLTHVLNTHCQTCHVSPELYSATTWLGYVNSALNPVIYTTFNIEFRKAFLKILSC
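Agonist-mode cell screen: cells plated at 1500/well and incubated overnight at 37 °C, then exposed to library compounds for 90 min at 37 °C. Detection reagent was added for 30–60 min at room temperature, and luminescence was read.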
DRD3 antagonist = D3 dopamine receptor (human) antagonism; AID 652054; hit rate 2.5% among 360,000; max response, negative = inhibition, %; D3R cells, DiscoveRx beta-arrestin luminescence, antagonist mode; active compounds read low; P35462; in the data active = max response below about -50%; inconclusive = no clear call, values can overlap the other calls
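Cells plated overnight at 1500 cells/well, then exposed to library compounds with dopamine controls for 90 minutes at 37 degrees C. DiscoveRx reagent added for 30–60 minutes at room temperature; luminescence read, quantitative HTS format.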
IL-1B inflam inh = inhibitors of inflammasome signaling (IL-1 beta secretion) | activity change, % at 57.5 µM | THP-1 LPS/ATP IL-1B secretion, AlphaLISA, 16 h; active compounds read low | hit rate 4.7% among 360,000; in the data active = activity change below about -50%; inconclusive = mostly about -30% to -49%
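Secreted IL-1B measured by AlphaLISA bead assay after 16 h compound exposure of THP-1 cells; compounds (final up to 57.5 uM) added 1 h before LPS (250 ng/mL) and ATP (1.25 mM) stimulation; lower signal means less secretion.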
Numbers stand for hits; . = inactive; ? = inconclusive; / = not tested or not shown. Unless noted, calls follow the shape of the dose curve; as a rule, active = well fitted inhibition curve with a large enough effect; inconclusive = small, poorly fitted or top-dose-only effect; inactive = flat fitted curve, though single readings scatter.

SMILES	DT40 TDP1 CPT	TDP1 cell noCPT	ClpP mod	D3 ag	DRD3 antagonist	IL-1B inflam inh
CCC(=O)N1CCc2cc(Br)cc(S(=O)(=O)N3CCCCCC3)c21	?	?	.	.	-64	.
Cc1oc(-c2cc3c(cc2Cl)OCO3)nc1CN1CCCC1c1ccc(F)cc1 (configuration not stated)	.	?	/	.	.	.
COc1ccc(/C=C/C(=O)Nc2ccc(C(C)=O)cc2)cc1S(=O)(=O)N1CCOCC1	.	.	.	.	.	.
Cc1ccc(S(=O)(=O)N2CCN(C)CC2)c(C)c1N(C)S(=O)(=O)c1ccc(Cl)cc1	?	23.1µM	.	.	?	.
CCOC(=O)c1ccccc1NC(=O)COC(=O)CSC(C)C(=O)Nc1cc(C)on1 (configuration not stated)	.	.	.	.	.	.
COC(=O)C[C@H]1CC[C@H](NC(=O)Nc2ccccc2F)[C@@H](CO)O1	23µM	23µM	.	.	.	.
Cc1nnc(N2CCN(c3cccc(Cl)c3)CC2)c2c1nnn2Cc1ccc(F)cc1	.	?	?	.	/	/
COCCNC(=O)C1(C)CCN(Cc2csc(-c3ccc(Cl)cc3)n2)C1 (configuration not stated)	?	?	.	.	-103	.
O=S(=O)(NC1CC1)c1ccccc1	.	.	.	.	.	.
CN1CCN(c2ccccc2NC(=O)c2ccc(-c3ccccc3[N+](=O)[O-])o2)CC1	14.6µM	16.4µM	.	.	.	.
O=C(NCc1cccnc1)[C@@H]1CC=C[C@@H]2CCN(C3CCCCC3)C(=O)[C@@H]21	.	.	.	/	/	/
COc1ccc(OCCOC(=O)CNS(=O)(=O)c2ccc(SC)c([N+](=O)[O-])c2)cc1	.	.	?	.	.	.
O=C(c1cc2ccccc2oc1=O)N1CCCN(C(=O)c2cc3ccccc3oc2=O)CC1	.	.	.	.	.	.
COc1cccc2c(=O)c(SC(F)(F)C(F)C(F)(F)F)c(C)[nH]c12 (configuration not stated)	?	18µM	?	.	.	.
Cc1nc(N)c(C#N)c(-c2ccccc2Cl)c1C	?	.	?	.	.	.
CNc1ccnc(-c2ccccc2CN(C)C)n1	.	.	/	/	/	/
C[C@H](CO)N1C[C@H](C)[C@@H](CN(C)S(C)(=O)=O)Oc2ccc(NC(=O)Cn3cnnn3)cc2C1=O	.	.	.	.	.	.
COc1ccc(S(=O)(=O)NCC(c2ccc3c(c2)OCO3)N2CCN(c3ccccc3)CC2)cc1 (configuration not stated)	?	23µM	/	.	.	?
O=C(OCc1cn([C@H]2C[C@H](c3ccc(Cl)cc3)N(Cc3cccs3)C[C@@H]2O)nn1)c1ccccc1	?	?	.	.	.	.
Cc1cc2oc(C(=O)Nc3cccc(-c4nc5ccccc5o4)c3)c(C)c2cc1C	?	?	.	.	/	/
CC(CC(=O)NNC(=O)c1cccc(Cl)c1)c1ccccc1 (configuration not stated)	.	.	/	.	.	.
COC(=O)c1ccc(COc2cccn3c(N(C)C(=O)CCC4CCCC4)c(C)nc23)cc1	18.4µM	20.6µM	.	.	.	.
CC1CCN(CC(O)Cn2c3ccccc3c3ccccc32)CC1 (configuration not stated)	.	?	.	.	.	-62.5
CCCNC(=O)C(Cc1ccccc1C)NC(=O)c1ccc(C(F)(F)F)cc1 (configuration not stated)	.	.	.	.	.	.
Cc1ccc(CNC(=O)CCSCc2cccc(F)c2)cc1	.	.	.	.	.	.
SMILES	DT40 TDP1 CPT	TDP1 cell noCPT	ClpP mod	D3 ag	DRD3 antagonist	IL-1B inflam inh
CCOC(=O)/C=C/c1cc(F)ccc1O	.	.	.	.	.	.
O=C(COc1ccc(-c2ccccc2)cc1)Nc1cccnc1	18µM	21µM	.	.	.	.
CC(=O)Nc1ccc(S(=O)(=O)N2CCN(c3cc4c(cc3[N+](=O)[O-])n(C)c(=O)n4C)CC2)cc1	?	18µM	.	.	.	.
Cc1ccc(NC(=O)c2cc3c(=O)n(Cc4ccco4)ccc3nc2C)cc1C	26µM	?	.	65	/	/
COc1ccc(Nc2nc(C)c3ccccc3n2)cc1	.	.	.	.	.	.
CC(/C=N/n1cnnc1)=C\c1ccccc1	.	.	.	.	.	.
CCN1/C(=N\N)c2cccc3cccc1c23	?	21µM	.	.	.	.
COc1ccc([C@H]2N[C@]3(CCCN(Cc4cccn4C)C3=O)[C@H]3C(=O)N(Cc4ccccc4)C(=O)[C@@H]23)cc1	.	.	.	.	.	.
Clc1ccc(/C=N\Nc2ccccc2)cc1	.	.	.	.	.	.
Cc1ccc(OCCNC(=O)c2ccc(NC(=O)CC3SC(N4CCCC4)=NC3=O)cc2)cc1 (configuration not stated)	.	?	.	.	.	.
CCCCCC(=O)NNC(=O)c1ccc(-c2ccccc2)cc1	.	.	.	36	.	.
Cc1c(Cc2ccccc2)c(=O)oc2cc(OCC(=O)NCc3ccccn3)ccc12	?	.	.	.	.	-52
COc1ccccc1NC(=O)N1CCN(c2cc(-c3ccccc3)nc3ncnn23)CC1	4.6µM	4.1µM	.	.	.	?
Cc1noc(C)c1C(=O)Nc1sc2c(c1C(N)=O)CCCCC2	.	.	.	47	.	.
Cc1ccc(C(=O)Nc2cccc(C(=O)O)c2)cc1	.	.	.	.	.	.
O=C(COc1ccc(Cl)cc1)NNC(=S)NCc1ccccc1	?	?	/	.	.	.
CCCSc1nnc(-c2cccc(S(=O)(=O)N(C)C)c2)n1-c1cc(OC)ccc1OC	11µM	11µM	.	.	.	.
N#CCCN(Cc1cccs1)C(=O)c1ccc(Cl)cc1	.	.	.	.	.	.
Cc1ccc(/C=N/n2c(-c3ccc(Cl)cc3)n[nH]c2=S)s1	?	16µM	/	.	.	.
CCC(C)(C)C1CCc2[nH]nc(C(=O)N/N=C(\C)c3ccco3)c2C1 (configuration not stated)	?	?	/	.	?	-87.3
CCC(C)C(NC(=O)C1CCC(C)CC1)C(=O)NCCc1ccc(S(N)(=O)=O)cc1 (configuration not stated)	.	.	.	.	.	.
Cc1ccc(OCc2nc(-c3ccc(C(=O)NCc4ccc(OC(C)C)cc4)cc3)oc2C)cc1	?	20.6µM	.	.	/	/
Cc1ccc(C(CNS(=O)(=O)c2ccc(F)cc2C)N2CCN(C)CC2)cc1 (configuration not stated)	18µM	?	/	.	.	.
COc1cc(C(=O)NCC(c2ccc3c(c2)OCO3)N2CCOCC2)cc(OC)c1OC (configuration not stated)	12µM	?	.	.	/	/
COc1cc(C(=O)N2CCc3ccccc32)cc(OC)c1OC	.	.	.	.	.	.
CCN1CCN(C(=O)c2ccc3c(c2)N(Cc2cccc(F)c2)C(=O)c2ccccc2S3)CC1	?	?	.	.	/	/
